Screening results (PubChem BioAssay)
ELG1 DNA repair = ELG1-dependent DNA repair inhibition. HEK293T ELG1-luciferase reporter, luminescence, 16 h; DNA damage induced by 5-fluorouridine. Potency, µM (series often up to 46.1 µM), inactives show at the top dose activity change, negative = inhibition, most hits filed as inhibitors. 330,000 tested, 2.3% active. AID 504467; also: % is scaled to controls: 0 for no effect and ±100 for the full control effect; nearly all actives have a fitted effect of over 55% in size
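Overnight (16 hr) co-exposure of 2,000 cells/well to 5-fluorouridine and compound at 37 °C preceded detection. Luciferase was quantified via ONE-Glo luminescence; loss of signal denotes inhibition.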
MCF10A rereplic = induces DNA re-replication in MCF 10a normal breast cells | Potency, µM (doses to about 46.1 µM), for the others: top-dose activity, positive = re-replication, hits mostly activators | 350,000 tested, 2.9% active | MCF 10A DNA re-replication, Hoechst nuclear intensity, 48 h; also: % of control where 0% means no effect; nearly all actives have a fitted effect of over 50% in size
KB-V1 MDR tox = KB-V1 MDR subline cytotoxicity. 400,000 tested, 3.4% active. Potency, µM (top dose mostly 46.1 µM), most hits filed as cytotoxic. KB-V1 MDR cells viability, CellTiter-Glo, 72 h; also: % is scaled to controls: 0 for no effect and ±100 for the full control effect; nearly all actives have a fitted effect of over 60% in size
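KB-V1 MDR subline cells in DMEM (phenol-red free, 10% FBS) exposed to compounds in qHTS concentration series for 72 h at 37 degrees C. Viability read by CellTiter-Glo luminescence; concentration-effect curves fitted after normalization and correction.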
SW480 rerep = DNA re-replication induction in SW480 cells | SW480 DNA re-replication, Hoechst DNA content imaging, 48 h | Potency, µM (doses to about 46.1 µM), without a hit: top-dose re-replication activation, hits mostly activators | 340,000 tested, 1.8% active | AID 624297; also: % of control where 0% means no effect; nearly all actives have a fitted effect of over 55% in size
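Cells (250 per well) received 23 nL compound or DMSO by pin tool and were kept 48 hr at 37 C, 5% CO2. Nuclei were then stained with Hoechst for 40 min and scanned for DNA content.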
KB-3-1 cytotox = kills parental KB-3-1 adenocarcinoma cells | KB-3-1 viability, CellTiter-Glo ATP luminescence, 72 h | Potency, µM (series often up to 46.1 µM), most hits filed as cytotoxic | 400,000 tested, 1.4% active; also: % is scaled to controls: 0 for no effect and ±100 for the full control effect; nearly all actives have a fitted effect of over 60% in size
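Multi-concentration cytotoxicity screen in KB-3-1 cells grown in DMEM lacking phenol red with 10% FBS. After 72 h at 37 °C with compound, ATP-dependent luminescence was recorded.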
* hit, by the source's call; i = inactive; ? = inconclusive; . = not tested or not shown; ! = repeats disagree; [ ] = dose if it differs, or a comment. The list is not random: actives were taken first. Their share in the collection is about 8.1%. Calls follow the shape of the dose curve; as a rule, active = well fitted curve in the direction sought with a large enough effect; inconclusive = small, poorly fitted or top-dose-only effect, or another doubt; inactive = no such curve, though single readings can be large; an effect the other way counts as inactive or inconclusive. Potency is read from the fitted curve at half-maximal effect.

SMILES	ELG1 DNA repair	MCF10A rereplic	KB-V1 MDR tox	SW480 rerep	KB-3-1 cytotox
CCCCOn1c(C)c(C(=O)OCC)c2c3nonc3ccc21	.	?	8.2µM*	19%	i
Cc1nc2ccc(Cl)cc2n1C	.	.	i	.	?
Cc1nn(-c2ccccc2)c(C)c1-c1nnc(-c2c(C)nn(-c3ccccc3)c2C)o1	0%	0%	9.2µM*	-13%	i
CC(=O)c1c(C)oc2ccc(NS(=O)(=O)c3ccc(C(C)C)cc3)cc12	.	.	?	.	21µM*
COCCNC(=O)C1CCCN(C(=O)COc2ccc(Cl)cc2Cl)CC1 (stereo not given)	.	.	i	.	i
COc1ccc(-n2c(SCC(=O)Nc3sc4c(c3C#N)CCCC4)nnc2-c2ccccc2OC)cc1	26µM*	-1%	i	-7%	i
O=C(CCNc1ccc(Cl)cc1)c1cccs1	?	?	i	2%	i
COC(=O)Nc1ccc(S(=O)(=O)Nc2cccc3ccccc23)cc1	?	30%	15µM*	?	?
COc1cccc(NC(=O)c2oc3ccc(S(=O)(=O)N4CCCCCC4)cc3c2C)c1	.	.	i	.	i
COc1cc(-c2cnc3c(NC=O)cc(-c4ccc(S(C)(=O)=O)cc4)cn23)cc(OC)c1OC	.	.	i	.	?
Fc1cc2[nH]c(=S)[nH]c2c(Br)c1N1CCSCC1	?	9%	?	12%	2.1µM*
O=C1c2cccc(OCC(=O)N3N=C(c4cccs4)CC3c3ccc(F)cc3)c2CCN1Cc1cccnc1 (stereo not given)	18µM*	?	21µM*	.	i
Cc1ccc(C)c(N2CCN(C(=O)c3ccc(NS(=O)(=O)c4c(C)noc4C)cc3)CC2)c1	?	?	i	2%	i
Cc1cc(F)ccc1S(=O)(=O)Nc1ccc(C(=O)N2CCCCC2)cc1	7%	15%	i	-2%	i
CN(C)c1ccc(C(=C2c3ccccc3-c3ccccc32)c2ccc(N(C)C)cc2)cc1	.	.	i	.	i
CN1CCN(C(=O)CSc2nc(-c3ccncc3)ccc2C#N)CC1	6%	-3%	i	-5%	i
Cc1sc2ncnc(NCC3CCCO3)c2c1C (stereo not given)	?	3%	i	3%[9.22 µM]	i
CCC(=O)Nc1ccc2nc(SCCOc3ccc(C)cc3OC)sc2c1	.	.	i	.	i
N#Cc1c(N)nc(SCc2ccccn2)c(C#N)c1-c1cccs1	15µM*	1%	2.9µM*	-2%	?
COc1ccc(CN2CCC3CC2c2cc(-c4cccc(C)c4)ccc23)cc1 (stereo not given)	.	9.2µM*	i	?	i
COc1nc(-c2ccccc2)cc(-c2ccc(OC)c(OC)c2)n1	?	?	8.2µM*	?	i
CC(C)c1ccc(N2C(=O)CSC23C(=O)N(Cc2ccccc2)c2ccccc23)cc1 (stereo not given)	.	.	12µM*	.	?
COCCNC(=O)c1ccc2c(=O)n(CCc3ccccc3)c(SCC(=O)CC(=O)OC)nc2c1	.	.	i	.	i
Cc1ccc(-c2csc(NC(=S)NC(=O)c3ccco3)n2)cc1	7%	-7%	i	-7%	i
Cc1ccc(/C(=N/Nc2ncnc3ccccc23)C(=O)O)cc1	?	12%	i	18µM*	i
SMILES	ELG1 DNA repair	MCF10A rereplic	KB-V1 MDR tox	SW480 rerep	KB-3-1 cytotox
COc1ccc(-c2cc(-c3nnc(COC(=O)CC4CC5CCC4C5)o3)c3ccccc3n2)cc1OC (stereo not given)	18µM*	?	9.2µM*	2.6µM*	?
COc1ccc(-c2oc3ncn4nc(-c5ccccc5Cl)nc4c3c2-c2ccc(OC)cc2)cc1	.	.	i	.	i
CCN(CC)C(=O)[C@H]1CC(CC(=O)NCCN2CCOCC2)C(=O)N2CCc3c([nH]c4ccc(OC)cc34)[C@]12C (stereo not given in full)	?	2%	i	1%	i
COC(=O)[C@]12CCCCC=C1N(Cc1cccc3ccccc13)C(=O)[C@H](CC(=O)NCCC(C)C)C2	.	.	18µM*	.	?
Cc1n[nH]c(=S)n1/N=C/c1ccccc1OCc1ccc(Cl)cc1	?	6%	12µM*	?	?
O=C(C1CCCN(S(=O)(=O)Cc2ccccc2)C1)N1CCc2ccccc21 (stereo not given)	26µM*	?	?	0%	i
COc1ccc(-c2cc(C(=O)Nc3cc(Cl)ccc3O)no2)cc1	?	-9%	i	-2%	i
NNC(=O)c1[nH]c2ccccc2c1-c1ccccc1	?	?	i	9.2µM*	?
COCCN(C(=O)COC(=O)c1cccnc1SC)c1c(N)n(Cc2ccccc2)c(=O)[nH]c1=O	7%	0%	i	-4%	i
CN1CCc2nc3sc(C(=O)NCc4ccccc4)c(N)c3cc2C1	-5%	18µM*	i	-1%	i
Cc1ccn2c(Nc3c(C)cccc3C)c(-c3ccc(Cl)s3)nc2c1	.	.	i	.	i
CCCn1c(SCC(=O)Nc2sc(C)c(C)c2C#N)nnc1C(C)C	21µM*	26%	i	10%	i
CCN1CCN(c2nc(-c3ccccn3)nc3ccccc23)CC1	?	6%	5.2µM*	?	i
COc1cccc(-c2cnc(C(O)c3cccc(F)c3)[nH]2)c1 (stereo not given)	.	.	i	.	i
CCOC(=O)c1[nH]c(C)c(CCC(=O)Nc2ccc(N(CC)CC)cc2C)c1C	.	.	i	.	i
CCOC(=O)C#CC(CCc1ccccc1)OS(N)(=O)=O (stereo not given)	-6%	5.2µM*	i	-2%	i
COc1nc(OC)nc(N2CCC(C(=O)NCC3CCCCC3)CC2)n1	-8%	1%	18µM*	-15%	i
CCOC(=O)C(Sc1nnc2c3ccccc3n(CC)c2n1)C(=O)OCC	0%	6%	13µM*	5%	?
COc1cccc(N/C(=N/C(=S)Nc2ccc(C)cc2C)Nc2nc(C)cc(C)n2)c1	26µM*	?	?	?	i
Cc1cc(S(=O)(=O)N2CCC(NC(=O)C34CC5CC(CC(C5)C3)C4)CC2)ccc1-n1cnnn1	-27%	-1%	9.2µM*	2%	i
CC(=O)N1c2ccc(S(=O)(=O)N3CCC(C(=O)N4CCN(c5ccc(Cl)cc5)CC4)CC3)cc2CC1C (stereo not given)	-24%	4%	i	-23%	i
